In experiment [1] the target is Alpha-galactosidase A (Homo sapiens) (UniProt P06280). Briefly: Counterscreen for Glucocerebrosidase Inhibitors: qHTS Assay for Human alpha-Galactosidase at pH 4.5 (AID 992). Further: 0% is about no effect. The method in brief:
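Concentration-response curves (0.7 nM to 77 uM final) were modeled with the Hill equation to give AC50. Reactions: 2 nM enzyme, 80 uM fluorogenic alpha-galactoside, pH 4.5 citric acid buffer, 20 min, room temperature.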

Experiment [2] is described as follows: Validation of Assay for Modulators of Lamin A Splicing (AID 1459; active means well fitted curve in the direction sought with a large enough effect in the signal ratio; the % refers to the signal ratio;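 further: cells exposed to compound for two days before reading; 0% is about no effect; ratio rise marks activators and ratio drop marks inhibitors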). The method in brief: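 HeLa S3 lamin A-EGFP/DsRed2 stable clone, 600 cells/well, Opti-MEM 2% FBS; compounds by pin tool; 48 hrs, 37 °C/5% CO2; Acumen 488 nm scan, objects 10-100 um; GFP/RFP intensity ratio.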
The nature of experiment [3]: qHTS Assay for Lipid Storage Modulators (AID 1519; calls by dose curve; on activity change, negative = inhibition: on the % scale 0 is the no-effect control and ±100 the full control effect). The settings on record: Drosophila S3 cells, BODIPY lipid droplet/cell ratio, laser cytometry, cells loaded with oleic acid. The method in brief:
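Cells seeded at 5,000 per well were treated with compounds over a concentration series and loaded with oleic acid (400 uM, as added). Lipid droplet fluorescence (488 nm excitation, 500-530 nm channel) was read by laser-scanning cytometry and normalized to 20 uM Triacsin C.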

The nature of experiment [4]: Cell Viability - LYMP2-023 (AID 975).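 Further: cellular ATP measured by luciferase luminescence as viability proxy; plate controls were DMSO only for no effect and 92 µM tetraoctylammonium bromide control for full effect; nearly all actives have a fitted effect of over 55% in size.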 Summed up: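 Concentration-dependent drop in intracellular ATP measures acute cytotoxicity in a human lymphoblastoid line treated for 24 hours in complete culture medium. AC50 values are taken from Hill-equation fits of qHTS data.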
Experiment [5] can be described thus: Cell Viability - LYMP2-025 (AID 976).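 Further: plate controls were DMSO only for no effect and tetraoctylammonium bromide control for full effect.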 Summed up: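 In qHTS format, LYMP2-025 lymphoblastoid cells in complete culture medium received compound for 24 hr; ATP-based CellTiter-Glo signal gave viability, with AC50 derived by Hill equation.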
Experiment [6] can be described thus: Cell Viability - LYMP2-002 (AID 977).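 Further: compound exposure lasted 24 h at 37 °C; plate controls were DMSO only for no effect and 92 µM tetraoctylammonium bromide for full effect.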 Summed up:
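Human lymphoblastoid LYMP2-002 cells, 2500 per well, exposed to compounds for 24 h at 37 C in complete medium; viability read as intracellular ATP by CellTiter-Glo luminescence, AC50 from Hill fits.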

A short description of experiment [7]: Cell Viability - LYMP2-006 (AID 978). Further: on the % scale 0 is the no-effect control and ±100 the full control effect; nearly all actives have a fitted effect of over 60% in size. Summed up:
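Cells are seeded at 2500 per well and rested 5 hr at 37 C. Compounds are added across a concentration series for 24 hr at 37 C, after which ATP is quantified by luciferase luminescence.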

A short description of experiment [8]: Cell Viability - LYMP2-007 (AID 979).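 Further: cells exposed to compound for 24 h before reading; 0% = DMSO only and the negative end = 92 µM tetraoctylammonium bromide; nearly all actives have a fitted effect of over 60% in size.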 Summed up: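 Acute toxicity is scored as a concentration-dependent fall in intracellular ATP in human lymphoblastoid cells treated 24 hr at 37 C, measured by luciferase luminescence; Hill-equation modelling yields AC50.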
Experiment [9] can be described thus: Cell Viability - LYMP2-008 (AID 980). Further: on the % scale 0 is the no-effect control and ±100 the full control effect; nearly all actives have a fitted effect of over 60% in size. Summed up: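 Acute cytotoxicity is scored as concentration-dependent loss of cellular ATP in a human lymphoblastoid line after 24 hr treatment at 37 C. ATP is quantified by luciferase luminescence.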
The nature of experiment [10]: Cell Viability - LYMP2-010 (AID 981). Further: on the % scale 0 is the no-effect control and ±100 the full control effect; nearly all actives have a fitted effect of over 55% in size. The method in brief: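 Acute toxicity is scored as a concentration-dependent loss of cellular ATP in human lymphoblastoid cells after 24 hr compound exposure in complete medium. Tetraoctylammonium bromide is the positive control.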
A short description of experiment [11]: Cell Viability - LYMP2-012 (AID 982).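 Further: cellular ATP by luciferase luminescence where a drop means cytotoxicity; cells exposed to compound for one day before reading; 0% = DMSO only and full loss = 92 µM tetraoctylammonium bromide; nearly all actives have a fitted effect of over 55% in size.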
Experiment [12] can be described thus: Cell Viability - LYMP2-014 (AID 983).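 Further: plate controls were DMSO only for no effect and 92 µM tetraoctylammonium bromide for full effect; nearly all actives have a fitted effect of over 50% in size.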 The method in brief:
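Decrease in intracellular ATP after 24 hr treatment at 37 C, measured by luciferase luminescence, indicated cytotoxicity. Concentration-response data were fitted with the standard Hill equation to give AC50.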

Experiment [13] can be described thus: Cell Viability - LYMP2-016 (AID 984). Further: on the % scale 0 is the no-effect control and ±100 the full control effect; nearly all actives have a fitted effect of over 55% in size. The method in brief:
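Cells were seeded at 2500 per well and rested 5 hr before a 24 hr compound exposure at 37 C. Viability was then gauged as cellular ATP by luciferase luminescence, with AC50 values fitted to the Hill equation.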

Experiment [14] is described as follows: Cell Viability - LYMP2-018 (AID 985).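 Further: plate controls were DMSO only for no effect and tetraoctylammonium bromide at 92 µM for full effect; nearly all actives have a fitted effect of over 50% in size.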 The method in brief: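 Acute cytotoxicity is scored as a concentration-dependent drop in intracellular ATP after 24 hr exposure of the lymphoblastoid line in complete culture medium, measured by luciferase luminescence. Potency is expressed as AC50 from Hill modelling.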
Experiment [15] in a line: Cell Viability - LYMP2-020 (AID 986). Summed up:
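Acute cytotoxicity in a human lymphoblastoid line is scored as a concentration-dependent fall in cellular ATP after 24 hr at 37 C in complete medium. The positive control is tetraoctylammonium bromide, and potency is given as Hill-fit AC50.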

The nature of experiment [16]: Cell Viability - LYMP2-022 (AID 987). The method in brief:
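Acute toxicity in a human lymphoblastoid line is scored as decreased intracellular ATP after 24 hr compound treatment at 37 C. ATP is measured by CellTiter-Glo luminescence; curves are fitted with the Hill equation to give AC50.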

Experiment [17] is described as follows: Cell Viability - LYMP2-024 (AID 988).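 Further: plate controls were DMSO only for no effect and 92 µM tetraoctylammonium bromide for full effect; nearly all actives have a fitted effect of over 60% in size.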 Summed up: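 Acute toxicity is measured as concentration-dependent loss of intracellular ATP in a human lymphoblastoid line treated 24 hours at 37 C. Luciferase luminescence quantifies ATP; AC50 values come from standard Hill-equation modelling.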
The nature of experiment [18]: Cell Viability - LYMP2-026 (AID 989). Further: on the % scale 0 is the no-effect control and ±100 the full control effect; nearly all actives have a fitted effect of over 50% in size. Summed up: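 Concentration-dependent loss of intracellular ATP in human lymphoblastoid cells after 24 hr at 37 C, quantified by luciferase luminescence. AC50 derived from standard Hill equation.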
Experiment [19] in a line: Cell Viability - LYMP1-002 - Assay at 24 hr (AID 993). Further: on the % scale 0 is the no-effect control and ±100 the full control effect. Summed up:
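qHTS, LYMP1-002 lymphoblastoid, 24 h cpd, 37 C, CellTiter-Glo ATP luminescence; AC50 via Hill eq.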

Experiment [20] in a line: Cell Viability - LYMP1-002 - Assay at 40 hr (AID 994). Summed up: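 Viability in the human lymphoblastoid line was measured as intracellular ATP via CellTiter-Glo after 40 hr compound exposure. Tetraoctylammonium bromide served as positive control.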
The mark [21] stands for this setting: measured here: cell count channel max response.
Where [22] appears, read: measured here: lipid channel max response.

Values joined by “and” are separate entries in the source; they are usually repeats but may differ in a detail not shown here. Equal entries are not always repeated. Inconclusive results are not listed. Active and inactive are the calls of the source. Unless noted, the call rests on the fitted dose curve; in most records, active means well fitted curve in the direction sought with a large enough effect; inconclusive means small, poorly fitted or top-dose-only effect, or another doubt; inactive means no such curve, though single readings can be large; an effect the other way counts as inactive or inconclusive.

Chain of Alpha-galactosidase A (Homo sapiens) (P06280 whole entry, looked up): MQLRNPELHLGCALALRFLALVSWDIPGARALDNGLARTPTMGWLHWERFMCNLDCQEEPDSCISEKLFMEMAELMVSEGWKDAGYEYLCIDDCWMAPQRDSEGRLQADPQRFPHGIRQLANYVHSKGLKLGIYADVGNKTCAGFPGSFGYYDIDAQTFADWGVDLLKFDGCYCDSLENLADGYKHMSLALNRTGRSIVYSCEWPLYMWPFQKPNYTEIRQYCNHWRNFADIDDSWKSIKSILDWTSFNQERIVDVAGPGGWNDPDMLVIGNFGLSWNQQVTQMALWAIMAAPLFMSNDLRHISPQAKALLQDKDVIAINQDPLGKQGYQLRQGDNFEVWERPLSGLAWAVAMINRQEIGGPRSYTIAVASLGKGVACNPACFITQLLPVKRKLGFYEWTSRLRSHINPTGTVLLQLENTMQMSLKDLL

As to `N[C@@H]1CONC1=O`, the molecule was classed as inactive in [1] and in experiment [2]. Further, the activity change, negative = inhibition in experiment [3] (at 25.7 µM (top of the series)) is -1.13% (inactive) and 2.32% (inactive); in experiment [3] (at 57.5 µM (top of the series)) it was 0.855% (inactive). The max response in experiment [3] (setting [21]) was -10.2% and -6.54% and 0.81%; in experiment [3] (setting [22]), -10.7% and -4.08% and 1.58%.
`NCCCC(N)(C(=O)O)C(F)F` (stereo not drawn): the result in experiment [2] was inactive.
As to `Nc1ccc(S(=O)(=O)Nc2ccnn2-c2ccccc2)cc1`, the molecule was called inactive in experiment [1] and in [2]. Moreover, the results for the activity change, negative = inhibition in experiment [3] (at 25.7 µM (top of the series)) and in [3] (at 57.5 µM (top of the series)) were -1.01% (inactive) and 14.1% (inactive), respectively. Besides, the max response in experiment [3] (setting [21]) is -3.22% and 11.1%; in experiment [3] (setting [22]), -3.23% and 26.2%.
With `O=C(O)COCCN1CCN(C(c2ccccc2)c2ccc(Cl)cc2)CC1` (stereo not drawn), the activity change, negative = inhibition in experiment [3] (at 57.5 µM (top of the series)) was 5.98% (inactive). Besides, the max response is 4.08% in experiment [3] (setting [21]) and 13.6% in experiment [3] (setting [22]).
Regarding `CC(=O)Oc1ccccc1C(=O)O`, the outcome in [4], in experiment [5], in experiment [6], in experiment [7], in experiment [8] and in [9] was inactive. Further, the outcome in [11], in [12], in experiment [13], in experiment [14], in experiment [15] and in experiment [16] was inactive. Further, the molecule was called inactive in experiment [17], in experiment [18], in experiment [1], in experiment [19], in [20] and in experiment [2]. Also, the Potency result in experiment [10] is “inactive”. Moreover, the activity change, negative = inhibition in [3] (at 57.5 µM (top of the series)) is 4.32% (inactive). The max response was found to be 19.3% in experiment [3] (setting [21]) and 27.8% in [3] (setting [22]).
Take `Cc1oncc1C(=O)Nc1ccc(C(F)(F)F)cc1`: the molecule was classed as inactive in experiment [1] and in experiment [2]. Further, the activity change, negative = inhibition in [3] (at 25.7 µM (top of the series)) is 0.243% (inactive); in experiment [3] (at 57.5 µM (top of the series)), 13.4% (inactive) and -0.067% (inactive). Also, the max response in experiment [3] (setting [21]) was -14.5% and 1.19% and -29.1%; in [3] (setting [22]), -15.6% and 18.5% and -28.2%.
In the case of `N=c1nc(N2CCCCC2)cc(N)n1O`, the molecule was classed as inactive in [1] and in experiment [2]. In addition, the activity change, negative = inhibition in experiment [3] (at 25.7 µM (top of the series)) was 0.0649% (inactive); in experiment [3] (at 57.5 µM (top of the series)), 3.81% (inactive) and 8.57% (inactive). The max response is -1.22% and 19% and 16.9% in [3] (setting [21]); 1.34% and 23.5% and 29.3% in [3] (setting [22]).
In the case of `c1ccc([C@H]2CN3CCSC3=N2)cc1`, in experiment [3] (at 57.5 µM (top of the series)), the activity change, negative = inhibition was 0.161% (inactive). Moreover, the values for the max response in experiment [3] (setting [21]) and in experiment [3] (setting [22]) were 21.4% and 20.7%, respectively.
For `CCC(C)N(C)C(=O)c1cc2ccccc2c(-c2ccccc2Cl)n1` (stereo not drawn), in experiment [2], the call was inactive.
In the case of `O=C1CCC(N2C(=O)c3ccccc3C2=O)C(=O)N1` (stereo not drawn), in experiment [2], the call was inactive. Moreover, in experiment [3] (at 57.5 µM (top of the series)), the activity change, negative = inhibition was 4.49% (inactive) and -2.08% (inactive). The max response in experiment [3] (setting [21]) was 6.67% and -27.8%; in experiment [3] (setting [22]) it was 12.7% and -27.8%.
Turning to `Cc1ccc(N(CC2=NCCN2)c2cccc(O)c2)cc1`, the result in [1] and in [2] was inactive. The activity change, negative = inhibition in [3] (at 25.7 µM (top of the series)) is 1.77% (inactive); in [3] (at 57.5 µM (top of the series)) it was 11.7% (inactive) and 0.54% (inactive). The max response was -12.1% and 5.79% and 62.4% in experiment [3] (setting [21]); -8.46% and 20.7% and 65.8% in [3] (setting [22]).
For `C1COC(NC(C2CC2)C2CC2)=N1`, in [1], the call was inactive. The activity change, negative = inhibition in experiment [3] (at 25.7 µM (top of the series)) was -4.99% (inactive). In addition, the max response was 3.69% in experiment [3] (setting [21]) and -12.8% in [3] (setting [22]).
For `Clc1cccc(Cl)c1NC1=NCCN1`, the call in experiment [1] was inactive. The activity change, negative = inhibition in [3] (at 25.7 µM (top of the series)) was -3.52% (inactive); in experiment [3] (at 57.5 µM (top of the series)) it was 4.4% (inactive) and 1.2% (inactive). Besides, the max response is 3.68% and -5.77% and -17.1% in experiment [3] (setting [21]); -1.31% and -6% and -15.4% in experiment [3] (setting [22]).

The values are drawn from PubChem BioAssay (NCATS).
